What all share (test): NCI-60 one-dose screen, 48 h (100 = growth as untreated, 0 = no growth, -100 = all killed)
Holding throughout (details): 10 µM unless noted

Experiment [1] deals with SR leukemia.
The subject of experiment [2] is RPMI-8226 leukemia.
Experiment [3] concerns OVCAR-8 ovarian.
In experiment [4] the test system is OVCAR-5 ovarian.
In experiment [5] the test system is OVCAR-4 ovarian.
Experiment [6] concerns SK-OV-3 ovarian.
Experiment [7] relates to IGROV1 ovarian.
In experiment [8] the test system is OVCAR-3 ovarian.
Experiment [9] concerns HS 578T breast.
The subject of experiment [10] is NCI/ADR-RES ovarian.

About 83,000 compounds went through this panel and 20% of them were active in at least one assay; those are over-represented in the sample as a whole.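 96-well plates, one dose, 48 hours. Percent growth reported; active if below 10.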 Values without a mark were called inactive. Calls of active or inactive are those of the source.

In the case of `COc1cc2cc(CN3CCN(c4nccc(-c5ccc6ccccc6c5)n4)CC3)c(=O)[nH]c2cc1OC`, the growth is -23.1% (active) in experiment [1]; 61.2% in experiment [2]; 28.9% in [3]; 102% in experiment [4]; 53.4% in experiment [5]; 99.6% in experiment [6]. In addition, the growth in experiment [7] was 92%; in [8], 39%; in experiment [9] it was 95.4%; in [10], 85.9%.

Regarding `CCN(CC)c1ccc(/C=N/NC(=O)CSc2nc3ccccc3c(=O)n2Cc2ccc(S(N)(=O)=O)cc2)c(O)c1`, the growth is 10.4% in [1]; 17.1% in experiment [2]; 20.4% in experiment [3]; 45% in experiment [4]; 12.6% in experiment [5]; 21.6% in experiment [6]. Besides, the growth is 26.4% in experiment [7], 15% in experiment [8], 63% in experiment [9] and 87.2% in experiment [10].

On to `c1ccc2c(-c3c[nH]c4ccccc34)c3c(cc2c1)[nH]c1ccccc13`, for which the growth in experiment [1] was 29.4%; in [2], 54.5%; in [3], 90.7%; in experiment [4], 96%; in [5], 57.8%; in experiment [6] it was 84.5%. The growth in [7] is 69%; in experiment [8], 59.3%; in [9] it was 84.1%; in experiment [10] it was 56.6%.

For the compound `COc1ccc(C(=O)Cn2c(C(=O)c3ccccc3)nc3ccccc32)cc1`, the growth in experiment [1] is 13%; in [2], -6.46% (active); in experiment [3] it was 49.3%; in experiment [4], 62%; in experiment [5], 40.4%; in [6], 73%. Further, the growth was 10.1% in experiment [7], 5.28% (active) in experiment [8], -7.32% (active) in experiment [9] and -28.3% (active) in experiment [10].

For `CCN(CC)c1ccc(C(=O)c2ccccc2)cc1`, the growth was 86.2% in experiment [1]; 95.8% in experiment [2]; 97% in [3]; 100% in experiment [4]; 97.3% in experiment [5]; 98.6% in experiment [6]. The growth in experiment [7] is 89.8%; in [8] it was 103%; in experiment [9], 102%; in experiment [10], 89.4%.

Consider `CC(=O)c1cc2c(N)c(C(=O)Nc3cccc4ccncc34)sc2nc1C`, for which the growth is 49.8% in [1]; 103% in [2]; 108% in experiment [3]; 106% in experiment [4]; 110% in experiment [5]; 93.4% in experiment [6]. Moreover, the growth in experiment [7] is 101%; in experiment [8], 103%; in [9], 91.3%; in experiment [10], 108%.

In the case of `O=C(CCN1CCCC1)Nc1ccc2c(NCCCCc3ccccc3)c3ccccc3nc2c1`, the growth is -29% (active) in experiment [1]; -42.7% (active) in experiment [2]; 1.13% (active) in [3]; 7.16% (active) in experiment [4]; -74.6% (active) in [5]; 53.9% in experiment [6]. Also, the growth in experiment [7] was -18.1% (active); in experiment [8] it was -82.6% (active); in experiment [9] it was -9.34% (active); in experiment [10] it was 80.8%.

Regarding `CCCCCCOc1ccc(/C=N/Nc2cc(C)nc3ccc(Cl)cc23)cc1`, the growth was -7.39% (active) in experiment [1]; -35.3% (active) in experiment [2]; -36.4% (active) in experiment [3]; 26.5% in experiment [4]; -58.1% (active) in [5]; 90.2% in experiment [6]. Also, the growth in [7] is -79% (active); in [8] it was -97% (active); in experiment [9] it was 28.5%; in experiment [10], -27.8% (active).

As to `c1ccc2cc(Cn3c(-c4cccc5ccccc45)[n+](Cc4ccc5ccccc5c4)c4c5ccccc5c5ccccc5c43)ccc2c1`, the growth in experiment [1] is -56% (active); in experiment [2], -38.7% (active); in [3], -67% (active); in [4], -76.7% (active); in experiment [5], -80% (active); in experiment [6] it was -79.4% (active). Further, the growth is -71.8% (active) in experiment [7], -89.4% (active) in experiment [8], -42.1% (active) in experiment [9] and 17.7% in [10].

Turning to `O=C(CSc1nc2sc3c(c2c(=O)n1-c1ccc(Cl)cc1)CCCC3)Nc1nc(-c2cccc(Br)c2)cs1`, the growth was 80.6% in experiment [1]; 96.4% in experiment [2]; 68.1% in experiment [3]; 75.7% in experiment [4]; 72.9% in experiment [5]; 94.2% in experiment [6]. In addition, the growth in experiment [7] was 72.6%; in [8] it was 89%; in experiment [9], 72.6%; in [10] it was 80.5%.

For `OC(c1ccc(F)c(C(F)(F)F)c1)c1cnccc1NC1CCCCC1` (stereo not given), the growth was 16.6% in experiment [1]; 16.9% in experiment [2]; 81.8% in experiment [3]; 85.3% in experiment [4]; 64.8% in [5]; 103% in [6]. Besides, the growth in [7] is 70%; in experiment [8], 72.3%; in experiment [9], 77.3%; in [10], 74.7%.

These data come from PubChem BioAssay (NCI).
